Results: PubChem BioAssay (NCI)
This is part of a sample that, as a whole, favours compounds with a hit. Of some 83,000 tested, about 20% had one in any assay.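 A percent growth of 40 corresponds to 60% growth inhibition; 0 means no net growth; -100 means all cells died. Active threshold: below 10.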 Active and inactive are the calls of the source.

Assays:
Assay in all cases: NCI-60 one-dose screen, 48 h (100 = growth as untreated, 0 = no growth, -100 = all killed)
Conditions in all cases: 10 µM unless noted
[1] = system: OVCAR-8 ovarian
[2] = system: OVCAR-5 ovarian
[3] = system: OVCAR-4 ovarian
[4] = system: SK-OV-3 ovarian
[5] = system: IGROV1 ovarian
[6] = system: OVCAR-3 ovarian
[7] = system: HS 578T breast
[8] = system: NCI/ADR-RES ovarian
[9] = system: RPMI-8226 leukemia

Measured: growth

CCCCn1c(-c2ccc(C(=O)O/N=C(\N)c3ccc(OC)cc3)cc2)nc(-c2ccccc2)c1-c1ccccc1
inactive: [2] 24.1% | [3] 23.1% | [4] 87%
active: [1] -16.8% | [5] -70.2% | [6] -6.99% | [7] -8.31% | [8] -39.5%

Cc1ccc(NC2=C(Cl)C(=O)c3nc(C)ccc3C2=O)cc1
active: [1] -49.4% | [2] -11.6% | [3] -97.9% | [5] -75.5% | [6] -76.7%
inactive: [4] 88.7% | [8] 30.6%

CCOc1cccc(NC2=C(Br)C(=O)C(C)=C(C)C2=O)c1
inactive: [1] 91.5% | [2] 95.7% | [3] 56.7% | [4] 88% | [5] 58.6% | [6] 87.6% | [7] 91.2% | [8] 96.5%

CCCCCCn1c(-c2ccc(C(=O)O/N=C(\N)c3ccc(OC)cc3)cc2)nc(-c2ccccc2)c1-c1ccccc1
inactive: [2] 25.5% | [4] 77.9% | [6] 18%
active: [1] 1.03% | [3] 7.82% | [5] -68.1% | [7] -20.4% | [8] -36.9%

CCc1cccc2c3c(sc12)C(c1ccc(Cl)cc1)C(C#N)=C(N)O3 (stereo not given)
inactive: [1] 29.4% | [2] 24.6% | [3] 75.2% | [4] 58.3% | [5] 30.2% | [8] 19.2%
active: [6] 2.19% | [7] 4.92%

COc1cc2cc(Oc3ccc(NC(=O)Nc4ccc(Cl)c(Cl)c4)cc3)c(C)nc2cc1OCCN1CCOCC1
inactive: [1] 91.1% | [2] 127% | [3] 85% | [4] 111% | [5] 97.8% | [6] 106% | [7] 102% | [8] 91.4%

O=C1c2cccc3cccc(c23)C(=O)N1Nc1nc(NC2CCCCC2)nc(N2CCOCC2)n1
inactive: [1] 99% | [2] 95.6% | [3] 106% | [4] 95.7% | [5] 90.3% | [6] 103% | [7] 99.4% | [8] 99.8%

CC([C@H]1CCC2C3CCC4C[C@@H](NC=O)CC[C@]4(C)C3CC[C@@]21C)N(C)C (stereo not given in full)
inactive: [4] 42.5% | [5] 25.6% | [8] 27.1%
active: [3] -18.6% | [6] -34.3% | [7] -2.92%

COc1cccc(/C=C2\C=C(c3ccccc3)N(Cc3ccccc3)C2=O)c1
inactive: [1] 68% | [2] 92.8% | [3] 71.9% | [4] 42% | [6] 59.3% | [7] 42% | [8] 51.3%

Cc1nn(-c2ccccc2)c(-n2ccnc2)c1/C=N/Nc1nc(-c2ccc(Cl)c(Cl)c2)cs1
active: [3] -22.1% | [6] -69.4% | [8] -9.8%
inactive: [1] 20% | [2] 71.8% | [4] 89.5% | [5] 60.9% | [7] 42%

CN(C)CCN1CCN(c2ncccc2C2Nc3ccccc3-n3cccc32)CC1 (stereo not given)
inactive: [1] 101% | [2] 100% | [3] 113% | [4] 107% | [5] 105% | [6] 115% | [7] 95.7% | [8] 104%

COc1cccc(Cc2cc(-c3ccccc3)nn(CC(=O)c3ccccc3)c2=O)c1
inactive: [1] 58.7% | [2] 96.4% | [3] 69.5% | [4] 89.6% | [6] 64.9% | [7] 66.9% | [8] 57.2%

CCOC(=O)Nc1ccc(-c2nc(-c3cccc(OCCN4CCOCC4)c3)c(-c3ccnc(Br)c3)[nH]2)cc1
active: [7] -16.4%
inactive: [1] 43.8% | [2] 66.9% | [3] 52.7% | [4] 80.8% | [5] 63.6% | [6] 48.6% | [8] 60.7%

COc1cc(/C=C/c2ccccc2)cc(OC)c1
inactive: [1] 97.7% | [2] 95.6% | [3] 105% | [4] 106% | [5] 84.6% | [6] 105% | [7] 104% | [8] 99.6%

Cc1ccc(C(CC(=O)O)c2c(C)[nH][nH]c2=O)cc1 (stereo not given)
inactive: [2] 106% | [3] 111% | [4] 97.7% | [5] 105% | [6] 109% | [7] 109% | [8] 102%

COc1ccc(-c2nc3sc(-c4ccccc4)cn3n2)cc1
inactive: [9] 78.6% | [3] 62.2% | [4] 67.8% | [5] 47.8% | [6] 58.2% | [8] 34%

Cc1c(C(=O)/C=C/Nc2c(Cl)cc(S(N)(=O)=O)cc2Cl)sc2nc3ccccc3n12
inactive: [1] 101% | [2] 106% | [3] 116% | [4] 111% | [5] 111% | [6] 107% | [7] 105% | [8] 110%

CC(=O)OC[C@H]1OC(Sc2sc(C(=O)c3ccc(C)cc3)c(N)c2-c2nc3ccccc3s2)[C@H](OC(C)=O)[C@@H](OC(C)=O)[C@@H]1OC(C)=O (stereo not given in full)
inactive: [9] 46.5% | [4] 89.9% | [5] 48.2% | [6] 59.4% | [7] 52.5% | [8] 62.9%
active: [3] -13.9%

CC(C)n1cnc2c(Nc3cccc(Cl)c3)nc(N[C@H]3CCCC[C@@H]3N)nc21
inactive: [9] 19.8% | [2] 50.4% | [3] 55.4% | [4] 80.6% | [5] 29.4% | [6] 61.2% | [8] 61.4%

O=c1c2cc(F)ccc2sc2c(NCCCNCCO)nc3ccc(F)cc3c12
inactive: [1] 58.5% | [2] 73.7% | [3] 41.5% | [4] 80.4% | [5] 43.6% | [6] 30.4% | [7] 61% | [8] 66.5%

CN1CCN(CC(=O)N2c3cccc4cccc(c34)N(C(=O)CN3CCN(C)CC3)C2c2cn(-c3ccccc3)nc2-c2cccc([N+](=O)[O-])c2)CC1
active: [1] -8.45% | [3] -21.8% | [4] -14.4% | [5] 4.75% | [6] -57.6%
inactive: [2] 20.5% | [7] 28.6% | [8] 72.4%

O=C(Nc1ccc(I)cc1F)c1cc(I)ccc1O
inactive: [2] 21.6% | [3] 22.3% | [4] 13.9% | [5] 18.4%
active: [6] 4.35% | [7] 3.07% | [8] 5.58%

Fc1cc(-c2nnc3n2NC(=Nc2ccc(Cl)cc2)CS3)c(Cl)cc1Cl
inactive: [9] 66.9% | [2] 80.3% | [3] 89.9% | [4] 89.8% | [5] 57.2% | [6] 91.6% | [7] 89.3% | [8] 88.3%

CCOC(=O)c1c(C)oc2ncnc(N3CCN(C(=O)COc4ccc(C(C)(C)C)cc4)CC3)c12
inactive: [9] 44.9% | [3] 74.4% | [4] 85.4% | [5] 73.7% | [6] 98.4% | [7] 78.8% | [8] 73.6%
